# Results from paper PMC7862700, “An all-to-all approach to the identification of sequence-specific readers for epigenetic DNA modifications on cytosine”.
# Columns and labels:
# Test in all cases: DAPPL (digital affinity profiling via proximity ligation, sequencing); 10 mM Tris-HCl pH 7.5, 50 mM NaCl, 1 mM DTT, 4% glycerol, room temperature, 30 min; GST-TFs on glutathione beads, 16-mer random dsDNA library, 0.1% formaldehyde crosslink after washing; high values mean tight binding
# Conditions in all cases: protein: recombinant; tags: N-terminal GST; dsDNA, one strand shown
# FLI1 = target: T1, FLI1 (Homo sapiens, UniProt Q01543 1-452)
# T1 sequence: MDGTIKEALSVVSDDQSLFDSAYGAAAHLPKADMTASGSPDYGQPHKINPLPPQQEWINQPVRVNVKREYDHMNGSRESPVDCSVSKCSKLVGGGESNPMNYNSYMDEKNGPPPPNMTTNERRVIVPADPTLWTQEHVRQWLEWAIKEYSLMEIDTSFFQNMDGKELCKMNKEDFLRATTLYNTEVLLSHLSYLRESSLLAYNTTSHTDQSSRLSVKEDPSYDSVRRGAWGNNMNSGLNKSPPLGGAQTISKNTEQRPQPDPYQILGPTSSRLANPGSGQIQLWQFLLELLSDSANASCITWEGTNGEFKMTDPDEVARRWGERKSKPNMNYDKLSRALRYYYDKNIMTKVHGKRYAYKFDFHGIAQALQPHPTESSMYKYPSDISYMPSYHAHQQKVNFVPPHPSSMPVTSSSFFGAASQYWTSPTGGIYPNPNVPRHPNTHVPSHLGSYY
# How it was run: (§1)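 Human transcription factors fused to GST were expressed in yeast, captured on glutathione beads, given DNA barcodes and pooled with a GST-only negative control. Pools were incubated with 200 nmole of a 16-mer random double-stranded DNA library in Tris/NaCl/DTT/glycerol buffer at room temperature for 30 min. They were then washed, crosslinked with 0.1% formaldehyde, proximity-ligated (BsaI/T4 ligase, 1 h, 37 °C), PCR-amplified and sequenced on an Illumina NextSeq500. Binding signal is each 6-mer's read frequency for a factor divided by its frequency for the GST control.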
# ELK1 = target: T2, ELK1 (Homo sapiens, UniProt P19419 1-428)
# T2 sequence: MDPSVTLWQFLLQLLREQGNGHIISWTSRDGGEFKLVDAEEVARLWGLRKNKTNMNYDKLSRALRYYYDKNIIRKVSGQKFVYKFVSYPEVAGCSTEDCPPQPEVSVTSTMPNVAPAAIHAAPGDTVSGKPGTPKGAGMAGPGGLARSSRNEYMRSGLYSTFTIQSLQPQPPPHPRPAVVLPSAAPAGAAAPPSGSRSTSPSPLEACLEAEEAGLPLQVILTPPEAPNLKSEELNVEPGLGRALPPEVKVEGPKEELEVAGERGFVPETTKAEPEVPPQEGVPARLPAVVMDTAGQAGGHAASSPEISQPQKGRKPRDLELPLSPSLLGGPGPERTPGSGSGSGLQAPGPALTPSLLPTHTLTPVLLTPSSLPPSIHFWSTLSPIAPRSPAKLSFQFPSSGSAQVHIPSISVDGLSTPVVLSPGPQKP
# How it was run: as §1
# GABPA = target: T3, GABPA (Homo sapiens, UniProt Q06546 1-454)
# T3 sequence: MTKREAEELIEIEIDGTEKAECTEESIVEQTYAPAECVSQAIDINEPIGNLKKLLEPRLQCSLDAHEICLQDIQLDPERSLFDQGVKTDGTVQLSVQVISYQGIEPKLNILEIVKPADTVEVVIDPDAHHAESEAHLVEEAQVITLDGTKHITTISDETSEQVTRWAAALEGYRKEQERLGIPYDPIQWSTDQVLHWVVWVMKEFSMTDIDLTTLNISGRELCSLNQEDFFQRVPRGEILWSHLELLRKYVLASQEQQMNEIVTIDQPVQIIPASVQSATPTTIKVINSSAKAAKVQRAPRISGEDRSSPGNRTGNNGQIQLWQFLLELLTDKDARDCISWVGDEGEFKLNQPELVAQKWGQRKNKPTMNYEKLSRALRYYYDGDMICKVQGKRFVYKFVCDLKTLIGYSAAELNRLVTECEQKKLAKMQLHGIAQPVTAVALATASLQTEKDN
# How it was run: as §1
# ERG = target: T4, ERG (Homo sapiens, UniProt P11308 1-479)
# T4 sequence: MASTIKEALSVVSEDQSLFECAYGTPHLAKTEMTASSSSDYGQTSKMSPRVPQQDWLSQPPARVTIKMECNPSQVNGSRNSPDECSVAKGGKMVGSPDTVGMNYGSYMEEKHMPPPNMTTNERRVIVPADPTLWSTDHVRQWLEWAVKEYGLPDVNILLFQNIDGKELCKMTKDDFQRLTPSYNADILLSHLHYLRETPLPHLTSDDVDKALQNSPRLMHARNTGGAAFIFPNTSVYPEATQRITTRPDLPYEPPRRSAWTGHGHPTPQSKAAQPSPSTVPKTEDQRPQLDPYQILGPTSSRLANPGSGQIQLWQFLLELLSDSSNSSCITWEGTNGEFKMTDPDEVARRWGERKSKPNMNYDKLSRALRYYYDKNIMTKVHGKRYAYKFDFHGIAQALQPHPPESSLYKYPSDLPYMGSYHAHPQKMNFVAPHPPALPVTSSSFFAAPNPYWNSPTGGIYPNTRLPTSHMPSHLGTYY
# How it was run: as §1
# ELF1 = ELF1 (Homo sapiens, UniProt P32519 1-619)
# ELF1, sequence (P32519 whole entry): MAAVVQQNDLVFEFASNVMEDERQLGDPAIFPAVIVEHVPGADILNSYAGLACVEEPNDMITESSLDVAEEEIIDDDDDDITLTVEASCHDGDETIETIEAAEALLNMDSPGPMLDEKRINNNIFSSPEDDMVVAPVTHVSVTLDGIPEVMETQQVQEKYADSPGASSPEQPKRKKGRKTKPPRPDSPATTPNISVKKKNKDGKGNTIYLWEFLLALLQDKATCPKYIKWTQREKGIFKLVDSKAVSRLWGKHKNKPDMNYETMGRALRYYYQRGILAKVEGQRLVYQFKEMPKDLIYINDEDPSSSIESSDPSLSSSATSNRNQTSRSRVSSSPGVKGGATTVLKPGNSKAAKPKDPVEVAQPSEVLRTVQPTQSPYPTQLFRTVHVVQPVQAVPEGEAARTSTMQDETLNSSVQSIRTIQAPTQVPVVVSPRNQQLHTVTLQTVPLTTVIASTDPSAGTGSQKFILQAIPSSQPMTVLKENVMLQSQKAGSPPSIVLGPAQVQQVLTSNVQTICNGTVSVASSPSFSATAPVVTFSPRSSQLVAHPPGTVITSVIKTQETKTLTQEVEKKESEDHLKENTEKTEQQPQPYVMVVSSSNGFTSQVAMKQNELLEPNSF
# How it was run: as §1
# EHF = target: T5, EHF (Homo sapiens, UniProt Q9NZC4 1-300)
# T5 sequence: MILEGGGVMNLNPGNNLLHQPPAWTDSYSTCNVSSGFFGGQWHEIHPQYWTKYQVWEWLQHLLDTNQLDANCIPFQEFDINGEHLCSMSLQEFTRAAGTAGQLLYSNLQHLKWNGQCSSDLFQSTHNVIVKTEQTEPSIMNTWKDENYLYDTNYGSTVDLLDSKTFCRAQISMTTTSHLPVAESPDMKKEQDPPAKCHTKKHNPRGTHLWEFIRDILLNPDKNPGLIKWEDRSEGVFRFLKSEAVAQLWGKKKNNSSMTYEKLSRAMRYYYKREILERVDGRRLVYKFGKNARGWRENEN
# How it was run: as §1
# SPI1 = SPI1 (Homo sapiens, UniProt P17947 1-270)
# How it was run: as §1
# SPIB = SPIB (Homo sapiens, UniProt Q01892 1-262)
# SPIB, sequence (Q01892 whole entry): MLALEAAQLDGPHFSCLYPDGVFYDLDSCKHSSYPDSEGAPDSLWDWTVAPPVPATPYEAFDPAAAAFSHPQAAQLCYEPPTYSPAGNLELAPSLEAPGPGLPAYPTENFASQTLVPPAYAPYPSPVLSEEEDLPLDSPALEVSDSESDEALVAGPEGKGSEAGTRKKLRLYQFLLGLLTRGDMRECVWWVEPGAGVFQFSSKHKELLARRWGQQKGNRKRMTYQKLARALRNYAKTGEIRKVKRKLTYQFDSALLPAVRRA
# How it was run: as §1
# ELK3 = target: T6, ELK3 (Homo sapiens, UniProt P41970 1-407)
# T6 sequence: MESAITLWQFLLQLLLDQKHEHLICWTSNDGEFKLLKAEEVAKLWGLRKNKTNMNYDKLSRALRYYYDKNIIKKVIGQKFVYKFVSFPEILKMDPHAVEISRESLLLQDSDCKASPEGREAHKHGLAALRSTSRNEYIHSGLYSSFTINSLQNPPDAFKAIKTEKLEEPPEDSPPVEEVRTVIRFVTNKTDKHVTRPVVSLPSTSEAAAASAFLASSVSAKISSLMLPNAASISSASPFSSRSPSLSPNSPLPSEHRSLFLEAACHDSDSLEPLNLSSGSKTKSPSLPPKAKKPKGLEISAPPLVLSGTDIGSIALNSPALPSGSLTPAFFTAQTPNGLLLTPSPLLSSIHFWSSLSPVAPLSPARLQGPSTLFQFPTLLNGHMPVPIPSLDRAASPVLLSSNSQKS
# How it was run: as §1
sequence,measurement,setting,value
ATTGAT,binding signal,FLI1,"1.28 fold enrichment (6-mer frequency, TF over GST control)"
same,binding signal,ELK1,"1.35 fold enrichment (6-mer frequency, TF over GST control)"
same,binding signal,GABPA,"1.39 fold enrichment (6-mer frequency, TF over GST control)"
same,binding signal,ERG,"1.33 fold enrichment (6-mer frequency, TF over GST control)"
same,binding signal,ELF1,"1.31 fold enrichment (6-mer frequency, TF over GST control)"
same,binding signal,EHF,"1.17 fold enrichment (6-mer frequency, TF over GST control)"
same,binding signal,SPI1,"1.24 fold enrichment (6-mer frequency, TF over GST control)"
same,binding signal,SPIB,"1.16 fold enrichment (6-mer frequency, TF over GST control)"
same,binding signal,ELK3,"1.33 fold enrichment (6-mer frequency, TF over GST control)"
